Tests used:
Conditions in all cases: concentration: 1 μM, replicates: in singlicate; n = 1
PIP5K1A = test system: PIP5K1A
PIP5K1C = test system: PIP5K1C
PIP5K2B = test system: PIP5K2B
PIP5K2C = test system: T1, PIP5K2C
T1 construct: gene PIP4K2C

PKAC-alpha = test system: T2, PKAC-alpha
T2 construct: gene PRKACA

PKAC-beta = test system: T3, PKAC-beta
T3 construct: gene PRKACB

PKMYT1 = test system: PKMYT1
PKN1 = test system: PKN1
PKN2 = test system: PKN2
PLK1 = test system: PLK1
PLK2 = test system: PLK2
PLK3 = test system: PLK3
PLK4 = test system: PLK4
PRKCD = test system: PRKCD
PRKCE = test system: PRKCE
PRKCH = test system: PRKCH
PRKCI = test system: PRKCI
PRKCQ = test system: PRKCQ
PRKD1 = test system: PRKD1
PRKD2 = test system: PRKD2
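Also: KINOMEscan kinase panel screen.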

Structure (SMILES)	%Inh (PIP5K1A)	%Inh (PIP5K1C)	%Inh (PIP5K2B)	%Inh (PIP5K2C)	%Inh (PKAC-alpha)	%Inh (PKAC-beta)	%Inh (PKMYT1)	%Inh (PKN1)	%Inh (PKN2)	%Inh (PLK1)	%Inh (PLK2)	%Inh (PLK3)	%Inh (PLK4)	%Inh (PRKCD)	%Inh (PRKCE)	%Inh (PRKCH)	%Inh (PRKCI)	%Inh (PRKCQ)	%Inh (PRKD1)	%Inh (PRKD2)
CSc1ccc(NC2=C(c3ccc(Cl)cc3)C(=O)NC2=O)cc1 [SB-317658]	0%	0%	43%	0%	16%	16%	10%	7%	9%	4%	6%	0%	30%	4%	0%	2%	8%	0%	17%	0%
CN(c1ccc(NC(=O)N2CCN(CCCN3CCOCC3)CC2)cc1)c1ccnc(Nc2ccc(CS(C)(=O)=O)cc2)n1.Cl [GW830899]	0%	26%	32%	55%	0%	29%	25%	0%	0%	3%	0%	0%	39%	23%	0%	0%	43%	0%	0%	0%
COC(=O)Nc1nc2cc(Oc3ccc(NC(=O)Nc4cccc(SC)c4)cc3)ccc2[nH]1.Cl [GW697999]	56%	62%	20%	40%	0%	4%	0%	0%	0%	0%	0%	0%	0%	1%	11%	4%	0%	0%	3%	10%
N#Cc1cnc2cc(-c3cnc(CNCCN4CCOCC4)s3)ccc2c1Nc1ccc(Oc2ccccc2)cc1 [GW664114]	25%	34%	31%	41%	0%	0%	0%	13%	0%	0%	0%	0%	2%	0%	0%	96.3%	5%	0%	0%	18%
Cc1cc(-c2ccnc(Nc3cccc(C#N)c3)n2)cc(C)c1O [GSK1440913]	11%	70%	61%	94.9%	3%	0%	6%	0%	14%	0%	0%	0%	15%	0%	6%	5%	5%	12%	0%	0%
NCCC(NC(=O)c1cc(Br)c(-c2ccnc3[nH]ccc23)s1)c1ccccc1.O=C(O)C(F)(F)F.O=C(O)C(F)(F)F (stereo not shown) [GSK1307810]	82%	81%	0%	57%	99.4%	99.6%	0%	50%	87%	0%	28%	35%	19%	99.6%	98.1%	98.3%	0%	90%	0%	31%
N#CC1(c2cccc(C(=O)Nc3cccc(Oc4ccc5nc(NC(=O)C6CC6)sc5n4)c3)c2)CC1	3%	59%	0%	23%	34%	0%	0%	0%	0%	13%	5%	21%	0%	5%	9%	0%	18%	40%	40%	0%
CN(C)CCNS(=O)(=O)c1ccc(-c2ccnc3[nH]ccc23)cc1 [GSK977620]	8%	32%	0%	0%	98.4%	97.7%	14%	9%	56%	0%	0%	0%	1%	83%	88%	82%	21%	62%	0%	10%
CCNc1nccc(-c2c(-c3ccc(F)cc3)ncn2C2CCN(C)CC2)n1	0%	0%	0%	0%	20%	0%	0%	0%	0%	0%	0%	0%	0%	6%	31%	0%	0%	0%	40%	0%
O=C(O)C(F)(F)F.O=c1[nH]ccc2nc(N[C@@H]3CCNC3)nc(Nc3cc(Cl)cc(Cl)c3)c12 [GSK2188764]	75%	75%	86%	85%	20%	35%	8%	83%	81%	81%	26%	16%	81%	99.6%	100%	97.4%	85%	95.1%	82%	93.4%
Nc1cccc(-c2ccc3c(N)n[nH]c3c2)c1 [GSK2193613]	0%	28%	0%	16%	0%	4%	8%	0%	0%	0%	0%	0%	4%	68%	11%	61%	0%	20%	0%	2%
CC(=O)Nc1cn2nc(Oc3cccc(NC(=O)c4cccc(C(F)(F)F)c4)c3)ccc2n1	11%	5%	0%	32%	8%	52%	0%	0%	23%	0%	0%	0%	0%	0%	0%	0%	0%	0%	18%	17%
Cc1nn2c(=O)cc(N3CCO[C@H](C)C3)nc2n1Cc1cccc(Cl)c1Cl [GSK2373693]	0%	83%	4%	0%	23%	14%	62%	43%	0%	0%	0%	0%	48%	0%	74%	13%	24%	12%	14%	2%
Cc1cc(-c2c(-c3ccc(F)cc3)ncn2CCCN2CCOCC2)nc(N)n1 [SB-222517]	0%	0%	0%	0%	26%	16%	4%	0%	10%	12%	11%	25%	15%	28%	0%	0%	27%	0%	0%	0%
CCn1cnc2c(NCc3ccccc3)ncnc21 [SKF-96418]	21%	22%	0%	0%	0%	0%	0%	0%	0%	14%	25%	34%	1%	3%	29%	0%	0%	0%	0%	0%
COc1cc(Nc2nccc(N3CCC(NS(=O)(=O)c4ccc(NC(C)=O)cc4)CC3)n2)cc(OC)c1OC [GSK1379825]	11%	56%	0%	77%	0%	0%	40%	16%	0%	4%	0%	29%	27%	0%	14%	35%	19%	26%	0%	0%
COc1cc(Nc2ccnc3cc(-c4ccncc4)ccc23)cc(OC)c1OC.Cl [GW494610]	0%	36%	8%	27%	0%	2%	0%	0%	7%	0%	0%	0%	0%	13%	25%	16%	0%	0%	19%	24%
Cc1ccc(O)cc1Nc1ccnc2cc(-c3ccc(CN4CCCCC4)o3)ccc12 [GW557777]	0%	0%	0%	0%	5%	0%	0%	0%	0%	0%	13%	0%	0%	0%	0%	0%	0%	0%	96.5%	97.8%
COc1cccc2c(-c3ccncc3)c(-c3ccc(F)cc3)nn12 [GW468513]	0%	64%	6%	26%	23%	31%	0%	6%	0%	0%	0%	0%	0%	6%	25%	30%	26%	41%	29%	20%
O=C(O)C(F)(F)F.O=c1[nH]ccc2nc(N[C@@H]3CCNC3)nc(Nc3ccc4c(c3)S(=O)(=O)CC4)c12 [GSK2181306]	57%	84%	84%	76%	24%	43%	16%	0%	71%	31%	5%	0%	97.4%	99.1%	97.9%	92.9%	78%	53%	92.1%	96.2%

Source: article PMC5540273 (PLoS ONE, 2017)
